Measurements from the supplement of paper PMC6518042.
Values without a mark were called inactive.

Each molecule was assayed on Pectobacterium parmentieri SCC3193 (assay: DuctApe activity index (growth/respiration on compound as sole nutrient source, blank-subtracted) (activity index (0-3)); higher = stronger utilization of the compound, active = 3 or more). Conditions: nutrient role (plate category): carbon.
Description: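 Biolog Phenotype Microarray plates PM1, PM2A (carbon), PM3 (nitrogen) and PM4 (phosphorus/sulfur) inoculated with P. parmentieri SCC3193 in M9-C minimal salts medium with Biolog dye A, and read in the OmniLog for 46 h. Each well was tested in triplicate and the experiment was run twice. DuctApe computed a blank-subtracted activity index (AV, 0-3) from the mean curves; growth is positive at AV >= 3 and negative at AV <= 2.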

| Compound | DuctApe activity index |
| --- | --- |
| OC[C@@H](O)[C@@H](O)[C@H](O)[C@H](O)CO [D-Mannitol] | 3 (active) |
| O=CC(=O)O [Glyoxylic acid] | 0 |
| O=C(O)CCCCCCCCC(=O)O [Sebacic acid] | 0 |
| CC(=O)N[C@@H]1C(O)O[C@H](CO)[C@@H](O)[C@@H]1O (stereo partly drawn) [N-Acetyl-D-Mannosamine] | 0 |
| OC[C@@H]1OC(O)[C@@H](O)[C@H](O)[C@H]1O (stereo partly drawn) [L-Glucose] | 0 |
| CCCCCC(=O)O [Caproic acid] | 0 |
| O=C[C@H](O)[C@@H](O)[C@H](O)[C@H](O)COP(=O)(O)O [D-Glucose-6-Phosphate] | 3 (active) |
| COC(=O)C(C)=O [Methylpyruvate] | 3 (active) |
| C/C=C/C=C/C(=O)O [Sorbic acid] | 0 |
| NCCC[C@H](N)C(=O)O [L-Ornithine] | 0 |
| OC[C@H]1OC(O)[C@@H](O)[C@@H](O)[C@@H]1O (stereo partly drawn) [D-Mannose] | 3 (active) |
| CCCC(=O)C(=O)O [a-Keto-Valeric acid] | 0 |
| OCc1ccccc1O[C@@H]1O[C@H](CO)[C@@H](O)[C@H](O)[C@H]1O [Salicin] | 3 (active) |
| CO[C@H]1O[C@H](CO)[C@@H](O)[C@H](O)[C@@H]1O [a-Methyl-D-Mannoside] | 0 |
| N[C@@H](CCO)C(=O)O [L-Homoserine] | 0 |
| O=C(O)CCC(=O)O [Succinic acid] | 3 (active) |
| O=C(O)CO [Glycolic acid] | 0 |
| CSCC[C@H](N)C(=O)O [L-Methionine] | 0 |
| OC[C@H]1OC(O)[C@H](O)[C@@H](O)[C@@H]1O (stereo partly drawn) [a-D-Glucose] | 3 (active) |
| OCC(O)CO [Glycerol] | 3 (active) |
| OC[C@@H](O)[C@@H](O[C@H]1O[C@H](CO)[C@@H](O)[C@H](O)[C@H]1O)[C@H](O)[C@@H](O)CO [Maltitol] | 0 |
| NCC(=O)N[C@@H](CCC(=O)O)C(=O)O | 0 |

Same assay, conditions: nutrient role (plate category): nitrogen

| Compound | DuctApe activity index |
| --- | --- |
| NO [Hydroxylamine] | 0 |
| CC(=O)N[C@@H]1C(O)O[C@H](CO)[C@@H](O)[C@@H]1O (stereo partly drawn) [N-Acetyl-D-Mannosamine] | 0 |
| CC(O)C(N)=O (racemic) [DL-Lactamide] | 0 |
| NCCC[C@H](N)C(=O)O [L-Ornithine] | 0 |
| N[C@@H]1C(O)O[C@H](CO)[C@@H](O)[C@@H]1O (stereo partly drawn) [D-Mannosamine] | 2 |
| O=c1[nH]c(=O)c2nc[nH]c2[nH]1 [Xanthine] | 3 (active) |
| N[C@@H](CCO)C(=O)O [L-Homoserine] | 0 |
| CSCC[C@H](N)C(=O)O [L-Methionine] | 0 |
| NCC(=O)N[C@@H](CCC(=O)O)C(=O)O | 1 |

Same assay, conditions: nutrient role (plate category): phosphate & sulphur

| Compound | DuctApe activity index |
| --- | --- |
| Cc1cn([C@H]2C[C@H](OP(=O)(O)O)[C@@H](CO)O2)c(=O)[nH]c1=O [Thymidine 3`-Monophosphate] | 2 |
| N[C@H](CS)C(=O)O [D-Cysteine] | 1 |
| O=C[C@H](O)[C@@H](O)[C@H](O)[C@H](O)COP(=O)(O)O [D-Glucose-6-Phosphate] | 2 |
| Nc1nc2c(ncn2[C@@H]2O[C@H](COP(=O)(O)O)[C@@H](O)[C@H]2O)c(=O)[nH]1 [Guanosine 5`-Monophosphate] | 1 |
| O=P(O)(O)O [Phosphate] | 1 |
| O=P1(O)OP(=O)(O)OP(=O)(O)O1 [Trimetaphosphate] | 2 |
| O=P(O)(O)O[C@H]1O[C@H](CO)[C@@H](O)[C@H](O)[C@@H]1O [D-Mannose-1-Phosphate] | 2 |
| CSCC[C@H](N)C(=O)O [L-Methionine] | 1 |
| NC(=O)CCCCC1CCSS1 (racemic) [DL-Lipoamide] | 1 |
